# Measurements: PubChem BioAssay (NCI)
# This is part of a sample that, as a whole, favours compounds with a hit. Of some 79,000 tested, about 15% had one in any assay. Unmarked numbers belong to inactive results. Activity calls are given as the source filed them. No stated cut-off is given here; in the data, active means growth inhibition above about 70%; inactive means the rest.
# Tests used:
# [1] = NCI Yeast Anticancer Drug Screen. Data for the rad50 strain (AID 155);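 further: 0% = growth of vehicle-only cultures of the same strain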; details: S. cerevisiae rad50 strain growth inhibition, active compounds read high
# Outline: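 Growth of the mutant yeast was measured after compound exposure and referenced to vehicle-treated cultures.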
# [2] = NCI Yeast Anticancer Drug Screen. Data for the mec2-1 strain (AID 157); details: S. cerevisiae mec2-1 strain, active compounds read high
# Outline: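 Yeast mec2-1 mutant treated with compound. Readout: growth inhibition vs vehicle controls.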
# [3] = NCI Yeast Anticancer Drug Screen. Data for the sgs1 mgt1 strain (AID 161);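 further: 0% = growth of cultures given vehicle only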; details: S. cerevisiae sgs1 mgt1 strain, active compounds read high
# Outline: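 Inhibition of yeast growth, normalised to vehicle-treated controls, is reported for a strain bearing genetic alterations in DNA damage repair.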
# [4] = NCI Yeast Anticancer Drug Screen. Data for the cln2 rad14 strain (AID 165);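 further: 0% = growth equal to vehicle treated cultures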; details: S. cerevisiae cln2 rad14 strain, active compounds read high
# Outline: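 cln2 rad14 yeast strain; compound exposure; growth inhibition read vs vehicle controls.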
# [5] = NCI Yeast Anticancer Drug Screen. Data for the bub3 strain (AID 167); details: S. cerevisiae bub3 mutant strain, active compounds read high
# Outline: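 Whole-cell yeast assay. The mutant strain was incubated with compounds, and growth inhibition was determined by comparison with vehicle-treated cells.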
# [6] = NCI Yeast Anticancer Drug Screen. Data for the mlh1 rad18 strain (AID 175); details: S. cerevisiae mlh1 rad18 strain growth inhibition, active compounds read high
# Outline: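 Yeast w/ defined DNA-repair lesions; compound exposure; growth vs vehicle controls → % inhibition.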
# [7] = at 5.0 µM (retest, dose inferred, filed as 0.5)
# [8] = at 50.0 µM (retest, dose inferred, filed as 5.0)
SMILES,"growth inhibition [1, 7]","growth inhibition [1, 8]",growth inhibition ([1]; at 50.0 µM),"growth inhibition [2, 7]","growth inhibition [2, 8]",growth inhibition ([2]; at 50.0 µM),"growth inhibition [3, 7]","growth inhibition [3, 8]",growth inhibition ([3]; at 50.0 µM),"growth inhibition [4, 7]","growth inhibition [4, 8]",growth inhibition ([4]; at 50.0 µM),"growth inhibition [5, 7]","growth inhibition [5, 8]",growth inhibition ([5]; at 50.0 µM),"growth inhibition [6, 7]","growth inhibition [6, 8]",growth inhibition ([6]; at 50.0 µM)
CCC[CH2][Sn]([CH2]CCC)([O]C(=O)C(OC)c1ccccc1)[O]C(=O)C(OC)c1ccccc1 (centres undefined),44%,97% (active),89% (active),40%,96% (active),88.3% (active),44%,96% (active),84% (active),36%,96% (active),88.8% (active),77% (active),98% (active),92% (active),57%,98% (active),88.3% (active)
CC(=O)SC(SC(C)=O)SC(C)=O,11%,93% (active),93.9% (active),0%,98% (active),93.1% (active),15%,94% (active),93.1% (active),20%,97% (active),89.6% (active),29%,99% (active),92% (active),16%,99% (active),90.5% (active)
CC(=O)N(C)NC(=O)c1ccccc1,1%,-6%,10.4%,-1%,2%,-12.8%,1%,-4%,-10.2%,-8%,5%,27.3%,-2%,-1%,12.9%,0%,-5%,-4.7%
CCCCNCCCNCCCNC(=O)c1csc(-c2csc(CCNC(=O)C(NC(=O)C(C)C(O)C(C)NC(=O)C(NC(=O)c3nc(C(CC(N)=O)NCC(N)C(N)=O)nc(N)c3C)C(OC3OC(CO)C(O)C(O)C3OC3OC(CO)C(O)C(OC(N)=O)C3O)c3cnc[nH]3)C(C)O)n2)n1 (centres undefined),97% (active),99% (active),93% (active),98% (active),99% (active),93.8% (active),96% (active),98% (active),94% (active),95% (active),94% (active),91.9% (active),97% (active),98% (active),93.9% (active),98% (active),99% (active),92.7% (active)
Fc1ccccc1CN1COc2c(cc(Cl)c3cccnc23)C1,11%,71% (active),99% (active),-1%,43%,99.4% (active),2%,98% (active),99.5% (active),1%,98% (active),99.1% (active),-11%,99% (active),99.2% (active),5%,98% (active),99.3% (active)
CCCCCCC/C=C\C(=O)O,0%,13%,35.5%,4%,32%,17.9%,1%,38%,33.6%,4%,25%,38.9%,5%,23%,6.4%,1%,36%,74.5% (active)
CC1(C)CC(=O)C(CSC(=O)c2ccccc2)=C(O)C1,-1%,17%,-13.9%,-2%,-1%,-5.45%,-4%,-3%,3.05%,-2%,-11%,45.6%,-2%,-2%,-27.6%,-7%,15%,-6.2%
Cc1ccc(S(=O)(=O)NNC(=O)c2sc(-c3nc(C)c(C(=O)NNS(=O)(=O)c4ccc(C)cc4)s3)nc2C)cc1,2%,98% (active),7.3%,2%,99% (active),8%,5%,99% (active),83.5% (active),8%,98% (active),-43.5%,8%,98% (active),14.3%,2%,98% (active),15%
COC(=Nc1ccccc1)SSC(C)C,23%,77% (active),84.5% (active),19%,57%,86.8% (active),38%,87% (active),81.6% (active),38%,66%,46.4%,46%,92% (active),86.2% (active),21%,64%,85.5% (active)
CC(NNC(=S)N1CCCCCC1)c1cccnn1 (centres undefined),99% (active),99% (active),89% (active),98% (active),99% (active),93% (active),97% (active),99% (active),89.2% (active),98% (active),99% (active),90.5% (active),98% (active),99% (active),91.6% (active),99% (active),99% (active),85% (active)
Cc1nc2c(nc1C)C(=O)C1=C(C2=O)C2C=CC1CC2,0%,87% (active),89.8% (active),-2%,90% (active),74.6% (active),2%,94% (active),94.7% (active),-3%,68%,57%,24%,94% (active),93.5% (active),2%,93% (active),91.8% (active)
CCOc1cc2c(cc1Cc1c(OC)cc(OC)cc1OC)OCO2,5%,27%,46%,3%,31%,16.5%,8%,57%,88% (active),4%,30%,46.8%,4%,63%,77.8% (active),7%,73% (active),83.3% (active)
COC(=O)/C=C/c1c2ccccc2cc2ccccc12,11%,28%,14.8%,13%,39%,25.2%,18%,46%,64.3%,8%,24%,39.8%,9%,28%,37%,6%,36%,75.3% (active)
